Consider 40 sequences from the supplement of paper PMC6555819.

This experiment has as its system VDR:RXRa (NR concentration 270 nM, RXRa partner concentration 90 nM). In words: PBM binding z-score (relative to random genomic background probes); higher = stronger binding; sequences stand for … in GC…GCGATTGACAGCGTAGAATGAAGG
As to the method: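 Protein-binding microarray (Agilent 4x180K custom design, double-stranded 60-nt probes: 5' GC cap, 34-nt variable region, 24-nt constant primer region; full probe sequence given). Purified or IVT nuclear receptor:RXRα heterodimers (3:1 NR:RXRα, mostly 270:90 nM) or homodimers were incubated for 1 h in PBS with 2% milk and no ligand, then detected with Alexa488 antibodies. Fluorescence from o1-orientation probes (~5 replicates averaged) was converted to z-scores against 500 random hg19 background probes. Variable regions are seed direct-repeat (DR0–DR5) sites, all their single-nucleotide variants and half-site ablations.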
In turn, GCTAGTTGGTCAGTAAAGGGTCACACACCGGTCG gave a PBM binding z-score of 3.09. The sequence TCTTGTAGATCAAGCACGTTAAGAAAGCCTGAGT showed a PBM binding z-score of 0.187. GCTTATGGGTCAAAGGTTATAGCATGAATAGAAT registered a PBM binding z-score of 4.82. In turn, CTAACTAGGTCAAAGGTCAAAGTCGAGCCAACCA registered a PBM binding z-score of 6.59. As for ATATGTAGGTTACATCCGGGACATTCAGGCTATG, the figure is 1.14; as for ATCGAAAGGTCGTGAGGTGAGGATACAGAAAGGC, 3.46; as for TTACCAAGGGGAAGGTCGTTGATCCCTCTGTAGA, 0.561. For TCTGCTAGGTCAGTTGGTCAGCTACCGAGCTGCC the value was 0.106; for GATACAGGGTCAAGGCCAGATTACGCGTATTGAT, 4.45. As for CGTCAAAGTTCAGCTAAGGTAACGTAAAGCACGC, the PBM binding z-score turned out to be 3.33. As for TCTAGCAGGGCAGAGGGTCACTCAAGAGGTACGG, the figure is 1.63. CGAACTAGGTCAATGACAGTGAATCTCCGCACGC showed a PBM binding z-score of 1.15. Take ACAGACAGGAGAGTGAAGGTAACTCAGCTGGACG: the PBM binding z-score is -0.068.

As to CCTTTCGGGTCACTCCAGGTTATAGCATCGGAGT, the PBM binding z-score turned out to be 4.19. Regarding TCGAGTACGTTAGGGGCATTCAGAATGGCGTCGA, the PBM binding z-score stood at 2.6.

The sequence CTACCAAGGTGAACCAGGTCGTTGATTACTATTC displayed a PBM binding z-score of 4.93. As for CGAACGAGGGCATCAGTTGATAGCAAATGCCGAT, the figure is 0.559; as for TCAGTCAGGTGAAGGTAACTCAGGTACGCAGTCG, 0.652; as for TCTAGTTGGACAAAGGTCACACACTCGAAATGCG, 5.09. Turning to AGTCAAAGTTCATCCAGGTAACGTAAGATATGCT, the PBM binding z-score is 5.39.

For GCGACTGGGGCAAAGCAGGTTACCGTAAGGTTGG, the PBM binding z-score was -0.0193. On to GCTGCTAGGTCTACTGATGGTCAGCTAAAGCTCG, for which the PBM binding z-score is -0.746. For TCTTGTGGATCAATAGAGGTTAAGAAAGTGCGCT the value was 1.73.

As to CCTAGTGGGCCAAAAAGGTCATTGATGCCGATAA, the PBM binding z-score worked out at 4.82. CCTACTGCGCCACGAAAGGTCATTGATTCAGTGA: the PBM binding z-score came to 4.08. As for TCTATTAGTTGGTTAGGGCAACCGAAACAGCGGA, the PBM binding z-score was 0.428. On to GCTCGGAGGACAATGTCAGAGCTTTGTCCGTAGA, for which the PBM binding z-score is -0.573. Consider ATCTCTAGGTAAAGACAGTTCAGTGAATGCAAAT, for which the PBM binding z-score is 1.53.

As for CCTAGCAGGCCAATCTGGGTCACTCTAGGCTTGA, the PBM binding z-score is 0.251. Take CCTAGTTGGTCAGGCGGTCACACACCGGATATGA: the PBM binding z-score turned out to be 0.0126. For ACTATTAGTTGACTTAGCGCAACCGATACGACGC the value was 0.0494. In turn, CGAACTAGGTCATTGACAGGACGGTGAATAGTAA yielded a PBM binding z-score of 1.62.

As for CGTCCAAGATCAGCAGGTCAGTGAAAGCGACGTG, the PBM binding z-score was found to be 0.173. In turn, TCATATAGGTAATACAGGGGAAAGTCGGCATCTA yielded a PBM binding z-score of 1.06.

As for CTCGAAAGGTCGGTTGAGGTGAGTGTACGGATAA, the PBM binding z-score is 2.42. For the sequence GCTGCTAGGTCAACTGATGGTCAGCGAAAGCTCG, the PBM binding z-score worked out at 1.73. Turning to TCATATAGGTAAACAGGTGAATGTCCGTAAGTTA, the PBM binding z-score amounted to 0.948. As for ATCTCTAGGTAACAAGTTCAGGGAAAGAGAGGAC, the figure is 2.25; as for CCGGCTAGGTCATGGTCAGCTAATCTACAGTATG, 1.63; as for GTACCAAGGTGAATAGGTCCTTGATGAGTAGGCG, 0.968.
